Rows were chosen to be rich in hits. Some 7.3% of all compounds tested hit in one or more screens of this group.
RORgamma inh – qHTS for inhibitors of ROR gamma transcriptional activity | Nuclear receptor ROR-gamma (Mus musculus), P51450 | Drosophila S2 Gal4-RORgamma UAS-luciferase reporter, 20 h | Potency, µM (top dose mostly 53.6 µM), for the others: at the top dose activity change, negative = inhibition, actives largely listed as inhibitors | actives 5.4% (n = 310,000); also: nearly all actives have a fitted effect of over 60% in size
Target sequence (P51450 whole entry, looked up, the tested form may be a part): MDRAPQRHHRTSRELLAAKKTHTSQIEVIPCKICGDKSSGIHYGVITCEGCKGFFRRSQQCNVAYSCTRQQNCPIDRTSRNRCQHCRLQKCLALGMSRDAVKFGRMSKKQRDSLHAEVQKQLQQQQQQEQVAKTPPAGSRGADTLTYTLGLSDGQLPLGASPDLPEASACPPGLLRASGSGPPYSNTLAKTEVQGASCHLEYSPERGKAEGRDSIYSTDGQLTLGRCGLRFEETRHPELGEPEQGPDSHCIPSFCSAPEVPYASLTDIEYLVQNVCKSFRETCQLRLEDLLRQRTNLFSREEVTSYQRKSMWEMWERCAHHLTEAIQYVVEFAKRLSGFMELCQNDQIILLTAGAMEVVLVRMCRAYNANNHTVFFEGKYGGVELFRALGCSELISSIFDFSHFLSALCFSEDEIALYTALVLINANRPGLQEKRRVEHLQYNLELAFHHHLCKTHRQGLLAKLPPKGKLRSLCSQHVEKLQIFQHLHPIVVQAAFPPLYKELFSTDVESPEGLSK
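Stable Schneider cell line, Gal4 DNA-binding domain fused to ROR gamma, UAS-luciferase. Cmpd 1 hr RT → CuSO4 700 uM final → 20 hr RT → luciferase reagent 10 min → luminescence.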
Tau FP inhib – qHTS for Inhibitors of Tau Fibril Formation, Fluorescence Polarization; Microtubule-associated protein tau (Homo sapiens), P10636; K18 P301L tau heparin fibrillization, Alexa594 FP, 6 h; Potency, µM (highest dose often 57.7 µM), without a hit: top-dose activity, negative = inhibition, most hits filed as inhibitors; actives 0.39% (n = 280,000); AID 1468, 2008; also: nearly all actives have a fitted effect of over 55% in size
Target sequence (P10636 561-689 P618L limits assumed): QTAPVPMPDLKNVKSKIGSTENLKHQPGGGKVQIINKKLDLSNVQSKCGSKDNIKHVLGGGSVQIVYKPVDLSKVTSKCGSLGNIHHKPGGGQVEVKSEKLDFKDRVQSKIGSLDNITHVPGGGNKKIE
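FP of Alexa 594-tau after heparin (20 uM) induction. Substrate: human K18 P301L, 15 uM unlabeled, 0.24 uM labeled. Buffer 100 mM sodium acetate pH 7. 6 hr, 37 C.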
Tau fibril ThT – qHTS for Inhibitors of Tau Fibril Formation, Thioflavin T Binding | actives 2.1% (n = 270,000) | recombinant tau K18 P301L, heparin-induced fibrillization, ThT fluorescence | AID 1460, 2008 | Potency, µM (top dose mostly 57.4 µM), for inactives: at the highest dose activity, negative = inhibition, actives largely listed as inhibitors; also: nearly all actives have a fitted effect of over 55% in size
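Heparin-induced fibrillization of the P301L-mutant K18 repeat-domain fragment of human tau was followed by ThT binding in quantitative high-throughput format.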
VP16 counter – VP16 counterscreen qHTS for inhibitors of ROR gamma transcriptional activity; Drosophila S2 Gal4-VP16 UAS-luciferase, luminescence, 20 h; Potency, µM (doses to about 53.6 µM), inactives show at the top dose activity, negative = inhibition, most hits filed as inhibitors; actives 3.5% (n = 310,000);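 also: Gal4-VP16 expression switched on by copper sulfate through the metallothionein promoter; nearly all actives have a fitted effect of over 50% in size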
Tau fluor cs – Counterscreen qHTS for Inhibitors of Tau Fibril Formation, Fluorescence Polarization; AID 1463, 2008; tau K18 P301L (four-repeat tau fragment) Alexa594 fluorescence, heparin fibrillization; Potency, µM (titrated, usually from 57.7 µM), inactives show at the top dose activity change, negative = decrease; actives 0.93% (n = 280,000); also: nearly all actives have a fitted effect of over 55% in size
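Human K18 P301L tau (15 uM unlabeled plus 0.24 uM Alexa 594-labeled, final) in 100 mM sodium acetate pH 7 was mixed with compound and 20 uM heparin and incubated 6 hr at 37 C.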
* = called active by the depositor; [ ] = dose if it differs, or a comment. Calls follow the shape of the dose curve; as a rule, active = well fitted curve in the direction sought with a large enough effect; inconclusive = small, poorly fitted or top-dose-only effect, or another doubt; inactive = no such curve, though single readings can be large; an effect the other way counts as inactive or inconclusive. % is scaled to controls: 0 for no effect and ±100 for the full control effect; potency is read from the fitted curve at half-maximal effect.

Results for Cn1cc(CNCc2ccc(OC(F)(F)F)cc2)c(-c2ccc3c(c2)OCCO3)n1 ?
RORgamma inh: 10µM*; Tau FP inhib: -3%; Tau fibril ThT: -17%; VP16 counter: 3.5µM*; Tau fluor cs: -21%

Results for COc1cccc(CC(=O)n2nc(N)c3cc4ccc(OC)cc4nc32)c1 ?
RORgamma inh: 28%; Tau FP inhib: -2%; Tau fibril ThT: -10%; VP16 counter: inconclusive; Tau fluor cs: -23%

What do the screens show for `Brc1ccc2nc3c(n2c1)CCCC3`?
RORgamma inh: 13µM*; Tau FP inhib: 2%; Tau fibril ThT: -8%; VP16 counter: inconclusive; Tau fluor cs: 5%

What do the screens show for `CCOc1ccc(C(C)NC(=S)NC2CCCCC2)cc1OCC` (centres undefined)?
RORgamma inh: 7.1µM*; Tau FP inhib: 10%; Tau fibril ThT: -3%; VP16 counter: 14µM*; Tau fluor cs: -17%

What do the screens show for `CCn1ncc(S(=O)(=O)Nc2cc(Cl)ccc2C)c1C`?
RORgamma inh: -27%; VP16 counter: -1%

What do the screens show for `Cc1cc(C(=O)NC2CCCc3c2cnn3-c2ccc(C(C)(C)C)cc2)n[nH]1` (centres undefined)?
RORgamma inh: -62%; VP16 counter: inconclusive

Results for COc1ccc(C(=O)N2CCC(C(=O)Nc3ccc(Cl)cc3)CC2)cc1 ?
Tau FP inhib: -16%; Tau fibril ThT: -7%; Tau fluor cs: -23%

Results for COc1ccc(S(=O)(=O)N/N=C\c2ccc3c(c2)OCO3)c(OC)c1 ?
RORgamma inh: inconclusive; VP16 counter: 11µM*

What do the screens show for `Clc1nccnc1N/N=C/c1ccc(Br)cc1`?
RORgamma inh: 4.5µM*; VP16 counter: inconclusive

How did S=C(NCC1CCCCC1)Nc1ccc(Oc2ccccc2)cc1 do in these assays?
RORgamma inh: 2.8µM*; Tau FP inhib: 3%; Tau fibril ThT: inconclusive; VP16 counter: 5µM*; Tau fluor cs: inconclusive

Results for COc1ccc(OC)c2c1sc(=NC(=O)C(C)(C)C)n2C ?
RORgamma inh: -2%; Tau FP inhib: 7%; Tau fibril ThT: -21%; VP16 counter: -3%; Tau fluor cs: -16%

What do the screens show for `S=C(Nc1cccc(Cl)c1)N1CCN(c2ccccn2)CC1`?
RORgamma inh: 11µM*; VP16 counter: 13µM*

How did COc1ccc(CC(=O)NCCc2csc3nc(-c4ccccc4F)nn23)cc1 do in these assays?
Tau FP inhib: -12%; Tau fibril ThT: 0%; Tau fluor cs: -10%

Results for O=C(NCc1ccc2c(c1)OCO2)c1ccc2c(c1)N(Cc1c(F)cccc1Cl)C(=O)c1ccccc1S2 ?
Tau FP inhib: inconclusive; Tau fibril ThT: 0%; Tau fluor cs: -20%

How did CCOc1ccc(C(=O)Nc2ccccc2C(=O)O)cc1 do in these assays?
RORgamma inh: 6.3µM*; Tau FP inhib: 7%; Tau fibril ThT: 8%; VP16 counter: inconclusive; Tau fluor cs: 2%

What do the screens show for `COc1cccc(-c2cncnc2N(C)Cc2ccco2)c1`?
RORgamma inh: 1%; VP16 counter: -7%

Results for CCCN(CCC)CCNC(=O)c1cc(Sc2ccc(Cl)cc2)nc2ccccc12 ?
Tau FP inhib: -6%; Tau fibril ThT: -6%; Tau fluor cs: -20%

How did O=C(Cn1ccc2cc(S(=O)(=O)N3CCCCCC3)ccc21)NCCc1ccccc1Cl do in these assays?
Tau FP inhib: -6%; Tau fibril ThT: 3%; Tau fluor cs: -19%

How did c1ccc(-n2nnc3c(N4CCOCC4)ncnc32)cc1 do in these assays?
RORgamma inh: 8.9µM*; Tau FP inhib: -3%; Tau fibril ThT: -22%; VP16 counter: inconclusive; Tau fluor cs: -13%

Results for Cc1c(OCC(=O)N[C@H](C(=O)O)c2ccccc2)ccc2c3c(c(=O)oc12)CCCC3 ?
RORgamma inh: -6%; VP16 counter: -2%

What do the screens show for `Cc1ccsc1/C=N/n1c(-c2ccccc2)n[nH]c1=S`?
RORgamma inh: 14%; Tau FP inhib: 1%; Tau fibril ThT: 10%; VP16 counter: -9%; Tau fluor cs: 8%

How did CC(C)C[C@H](NC(=O)c1nc[nH]c1C(=O)N1CCC(C)CC1)C(=O)OC(C)(C)C do in these assays?
RORgamma inh: 16µM*; Tau FP inhib: 0%; Tau fibril ThT: -1%; VP16 counter: inconclusive; Tau fluor cs: -5%

Results for Cc1ccc(NS(=O)(=O)c2ccc3[nH]c(=O)ccc3c2)cc1N(C)C ?
Tau FP inhib: 9%; Tau fibril ThT: -14%; Tau fluor cs: -21%

Results for S=C(Nc1ccc(Oc2ccccc2)cc1)N1CCN(c2ccccn2)CC1 ?
RORgamma inh: 11µM*; Tau FP inhib: -5%; Tau fibril ThT: inconclusive; VP16 counter: inconclusive; Tau fluor cs: inconclusive

What do the screens show for `Cc1cccc(C(=O)CC(=O)c2cc(Cl)ccc2O)c1`?
RORgamma inh: inconclusive; Tau FP inhib: -22%; Tau fibril ThT: inconclusive; VP16 counter: inconclusive; Tau fluor cs: inconclusive

How did O=C(COc1ccc2ccccc2c1)Nc1cccc(C(=O)Nc2ccccc2C(=O)O)c1 do in these assays?
RORgamma inh: 27%; Tau FP inhib: 7%; Tau fibril ThT: 12%; VP16 counter: -8%; Tau fluor cs: -9%

What do the screens show for `CC1CCCCC12NC(=O)N(CC(=O)c1ccc(Cl)s1)C2=O` (centres undefined)?
RORgamma inh: -4%; VP16 counter: -8%

How did COc1ccc(CN2CSC(=S)N(Cc3ccccc3)C2)cc1 do in these assays?
RORgamma inh: inconclusive; VP16 counter: 10µM*

Results for CCC(NC(=S)NCc1ccc(F)cc1)c1ccc(C)cc1 (centres undefined) ?
RORgamma inh: 2.8µM*; VP16 counter: 3.2µM*

Screens from PubChem.
